Measurements taken from ChEMBL document CHEMBL3988442, “University of Dundee, Small-Polar-MMV Screening Library” (2021).
About 13,000 (27%) of roughly 48,000 compounds showed an effect of 50% or more. The list shows a part of the results.

test system: Wolbachia pipientis; assay: Anti-Wolbachia Cell-Based Screen; format: functional; parameters: scale not given: in the data most compounds retested in dose-response had high values; settings: 5 µM

SMILES	Percent Effect
Cc1ccc(-c2cnnc(NCC3(N4CCOCC4)CCCC3)n2)o1	10.34%
Cc1cccc(-c2noc(CN3CC(n4cc(C)cn4)C3)n2)c1	6.599%
CS(=O)(=O)N1C[C@@H]2COC[C@@H](CC(=O)N3CCCO3)[C@@H]2C1	-9.708%
COC(=O)C1=NOC(Cc2cc(OC)c3c(c2)OCO3)C1 (stereo not drawn)	94.65%
COCCCN1C(=O)CC[C@H]2CN(Cc3ccc4nonc4c3)CC[C@H]21	-13.98%
O=C1CCCN1CC1CN(C(=O)CC2CCCC2)Cc2nccn2C1 (stereo not drawn)	-15.1%
c1ccc(-c2ncn(CCCN3CCOCC3)c2-c2ccncc2)cc1	-9.931%
CN(C)CCN1CCC2(CCCN(C(=O)C3CCC3)C2)CC1.O=C(O)C(F)(F)F.O=C(O)C(F)(F)F	-7.862%
COCCNC(=O)[C@H]1CC[C@@H]2[C@@H](CCN2S(C)(=O)=O)O1	-5.573%
CN1CCN(C(=O)N2CCC3(CCCN(C4CCOCC4)C3=O)C2)CC1 (stereo not drawn)	106.4%
CCN(CC)Cc1cc(=O)n2c(n1)CN(C(=O)c1ccc[nH]1)CCC2	89.92%
CC(C)n1ccc(-c2cc(C(=O)NC3CC3)c3ccccn23)n1	-8.678%
Cc1csc(N(C)C(=O)C2CC(=O)N(c3ccccc3F)C2)n1 (stereo not drawn)	1.281%
CC(C)CN1CCn2c(COCc3cccnc3)nnc2C1.O=C(O)C(F)(F)F.O=C(O)C(F)(F)F	-7.115%
COc1ccccc1OCC(=O)N1CCC[C@]2(C[C@@H](OC)CO2)C1	-30.12%
O=C(NCc1ccco1)[C@H]1CC[C@@H]2[C@@H](CCN2Cc2cccnc2)O1.O=C(O)C(F)(F)F.O=C(O)C(F)(F)F	-10.47%
CC(C)NC(=O)c1ccc2c(c1)C(c1nc[nH]n1)CN2C (stereo not drawn)	-2.409%
CCN1CCC2(CN(C(=O)N(C)C)CC23CCN(CC2CC2)CC3)C1=O.O=C(O)C(F)(F)F (stereo not drawn)	-42.34%
CCS(=O)(=O)NCC1CCN(c2cnccn2)CC1	106%
CC(C)CN1C(=O)CO[C@@H]2CN(C(=O)NC(C)C)C[C@H]21	-9.204%
Cc1ccc(C(=O)N2CCN(Cc3ccsc3)CC2)n1C	-3.003%
CN(CC(F)(F)F)C(=O)CNC(=O)N1CCCC(N(C)C)C1 (stereo not drawn)	95.13%
Cc1cncc(C(=O)N2CCCC3(CCCN3S(C)(=O)=O)C2)c1 (stereo not drawn)	-8.185%
CNc1nc(C(=O)N2CCn3nc(C(=O)OC)cc3C2)cs1	99.12%
CCS(=O)(=O)N1CCO[C@H]2[C@H](OCC3CCCC3)CC[C@@H]21	-19.91%
O=C1CC[C@H]2CN(C3CCOCC3)CC[C@H]2N1CCC1=CCCCC1	14.62%
CCOC(=O)CCNC(=O)N1CCCC(CNC(=O)c2ccco2)C1 (stereo not drawn)	4.582%

SMILES	Percent Effect
CC(C)CO[C@@H]1CC[C@H]2[C@H]1OCCN2S(=O)(=O)C1CC1	103.9%
CCC1(c2ccc(NS(=O)(=O)N(C)C)cc2)CCC(=O)NC1=O (stereo not drawn)	138.3%
CN(Cc1ccco1)C(=O)CN1CCCC1Cn1cccn1 (stereo not drawn)	-1.962%
O=C(Nc1ccccc1C(=O)NCCCN1CCOCC1)c1ccco1	10.69%
CC(C)C(=O)N1CCCC(c2cc(C(F)F)n3ncnc3n2)C1.Cl (stereo not drawn)	-4.51%
CN(C)S(=O)(=O)N1CC[C@]2(C[C@@H](OCC3CC3)CO2)C1	9.447%
O=C(Nc1nnc(C2CC2)s1)NC1CCOc2ccccc21 (stereo not drawn)	-5.522%
c1ccc(Cn2cc(CNc3ncnc4c3CCNCC4)cn2)cc1	100.8%
CC(C)C[C@H](NC(=O)Cc1csc(-c2cccc(Cl)c2)n1)C(=O)O	111.7%
Cc1nccn1CCCNC(=O)C1CCCCN1Cc1ccncc1 (stereo not drawn)	-5.862%
Cc1csc(CN(CC2CCCO2)C(=O)c2ccc(C)nc2C)n1 (stereo not drawn)	-5.335%
Cn1ncc(N2CCOC(CCNC(=O)N3CCCCC3)C2)cc1=O (stereo not drawn)	104.2%
COc1cccc(OCC2CCCN(C(=O)c3cc(C)n[nH]3)C2)c1 (stereo not drawn)	-67.83%
CN(C)C(=O)COCC1CN(Cc2cccs2)Cc2ncn(C)c21.O=C(O)C(F)(F)F.O=C(O)C(F)(F)F (stereo not drawn)	100.2%
CS(=O)(=O)c1ccc(CNC(=O)NCC2CCOC2)cc1 (stereo not drawn)	-15.52%
CCCC(C)NC1CCN(c2ccc(-n3ccnc3C)cc2)CC1 (stereo not drawn)	-8.3%
CC(NC(=O)Cc1cccs1)c1nnc2n1CCCCC2 (stereo not drawn)	-4.411%
CCC(CC)NC(=O)Cn1cc(C(N)=O)c(-c2ccccc2)n1	-10.51%
O=C(CN1CCOC(Cn2cccn2)C1)Nc1nccs1 (stereo not drawn)	-0.2623%
CCc1nc(C)c(C(=O)N2CCNCC2C(=O)Nc2ccc(C)nc2)o1 (stereo not drawn)	1.705%
CC(C)n1c2ccccc2c2c1cc(C(=O)O)n2C(=O)N(C)C	98.97%
CC(C)CCN1CC2(CCN(C(=O)C3(C)CCCCO3)CC2)OC1=O (stereo not drawn)	-6.368%
CCCn1nc2c(cc1=O)CN(Cc1c(C)noc1C)CC2	-3.39%
O=C([C@@H]1C[C@@H]2CCN(C3CCOCC3)C[C@H]2O1)N1CCCC1	111.9%
COC[C@@]12CCO[C@@H]1CCN(C(=O)C1CCSCC1)C2	-9.781%
CNC(=O)[C@H]1C[C@H]2OCC[C@H]2N(CC2CCOCC2)C1.O=C(O)C(F)(F)F	-4.721%
